The record followed here is PMC7819943, “Rice protein-binding microarrays: a tool to detect cis-acting elements near promoter regions in rice”.

In all, about 68,000 sequences were measured (“fluorescence intensity (a.u.)”: median about 9,100, highest 2% from about 16,000 on). The sample as a whole holds a higher share of the highest values than the screen did.

Sequence of OsWRKY34 (Q0JBA9 entry or part of it): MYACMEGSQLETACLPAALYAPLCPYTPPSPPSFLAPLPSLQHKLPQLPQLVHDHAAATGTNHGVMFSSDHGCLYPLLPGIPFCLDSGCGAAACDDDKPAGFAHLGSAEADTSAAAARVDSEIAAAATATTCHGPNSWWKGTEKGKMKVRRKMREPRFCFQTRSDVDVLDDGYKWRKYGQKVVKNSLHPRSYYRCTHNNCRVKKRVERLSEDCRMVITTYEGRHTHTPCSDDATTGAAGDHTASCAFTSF

This assay deals with OsWRKY34 (Oryza sativa, UniProt Q0JBA9 1-250). Put plainly: protein-binding microarray (RPBM); PBS, 2% BSA, 51.3 ng/ul salmon testes DNA, 50 uM zinc acetate, 200 nM TF, 25 C, 1 h; high values mean tight binding. Conditions: protein: recombinant; tags: N-terminal polyhistidine and DsRed monomer fusion (pET32a); label: CyDye5-dUTP incorporated in the synthesized complementary strand; 3' TTTTT single-stranded linker to array surface; dsDNA, one strand shown. In a few lines:
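Binding signal is defined as the fluorescence intensity of each feature in arbitrary units, read on an Axon 4000B scanner. Transcription factors with N-terminal polyhistidine and DsRed fusions came from E. coli BL21-CodonPlus and were purified on Ni–NTA. They were incubated at 200 nM for 1 h at 25 °C on a custom Agilent array that had been made double-stranded with Cy5-dUTP, with 50 µM zinc acetate present, and the array was washed.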
Turning to “CTTGTACATCTGTCTTGCTAGAGTCTTTCACAAGATTACACGGAGTCACCTAGTGCAG”, the binding signal is 8080 fluorescence intensity (a.u.). For the sequence “TAACACCCAACACTTACACTCTGGCATTTTGGAGGTCTTGCGGAGTCACCTAGTGCAG”, the binding signal is 8990 fluorescence intensity (a.u.). Under “TCGATTGGGGATTGGGGATTGGGGATCAGGAGGGATGGGGCGGAGTCACCTAGTGCAG” stands 20900 fluorescence intensity (a.u.); under “GTTTCATTGAGATGGTGTCGACGTGGCGGCGTTGACTTAGCGGAGTCACCTAGTGCAG”, 10700 fluorescence intensity (a.u.); under “CGGTAGGGCGAGCACGGGTGGGGTTGGTGGTGATTTTTTTCGGAGTCACCTAGTGCAG”, 20800 fluorescence intensity (a.u.). “ATTGGATGTTAAGTTGTGTTTTTGCTGTTTCATGGTTTTACGGAGTCACCTAGTGCAG”: the binding signal is 11400 fluorescence intensity (a.u.). For “CGTGTCGGTGTCTCATCTCTCTCTCTCTTCCCATCCGCCGCGGAGTCACCTAGTGCAG” the value was 8790 fluorescence intensity (a.u.). For “ATGTACTCCCTCCGTTTCAAAATGTTTGACACCGTTGACTCGGAGTCACCTAGTGCAG” the value was 12300 fluorescence intensity (a.u.). In the case of “AATGAAAAATGGGGATGGGATTGGGATTGAGAAATGAATGCGGAGTCACCTAGTGCAG”, the binding signal is 9280 fluorescence intensity (a.u.). Under “ATTGTATTCCTACTTGGACTCTTATTTTCTTTTCTAATTTCGGAGTCACCTAGTGCAG” stands 10300 fluorescence intensity (a.u.). Under “AAACTTCCCCGCGTACGATGACGCCAATACACATACATATCGGAGTCACCTAGTGCAG” stands 10700 fluorescence intensity (a.u.); under “TGTTGGTGGTGAGGTGTGAGGTGAGGTGGGGTGGTGTGGCCGGAGTCACCTAGTGCAG”, 10100 fluorescence intensity (a.u.); under “AATTTTCCGTTTCTCCTTTTCTTGCTTTGTTTTTTCCTTGCGGAGTCACCTAGTGCAG”, 15200 fluorescence intensity (a.u.). For “TGACGCCGTTGGTTTTTTTAAACATGTTTGACCATTCGTCCGGAGTCACCTAGTGCAG” the value was 8990 fluorescence intensity (a.u.). As to “GGGTTTGGGGTTGCGATTGGGATTGGTAGGGAGGCTGATGCGGAGTCACCTAGTGCAG”, the binding signal was 8280 fluorescence intensity (a.u.).

In the case of “TATTGTCTGGGGTTTGCTTATTGGCTTTTCAGGCCATGTCCGGAGTCACCTAGTGCAG”, the binding signal was 9320 fluorescence intensity (a.u.). Under “ATATTTAAAAAAGTCAACGGCGTCAAACATTTTGAAACGGCGGAGTCACCTAGTGCAG” stands 16800 fluorescence intensity (a.u.). For “TTCGGTTTTTCTCTTCATCATTTCTCTTTATTTCTTTCTCCGGAGTCACCTAGTGCAG” the value was 9290 fluorescence intensity (a.u.); for “TTTTGCAAAGCATTCCTCGCGCTTTCAGCTAATTACGCATCGGAGTCACCTAGTGCAG”, 8500 fluorescence intensity (a.u.); for “CCGCCGCCGCCGCCGCCGACCTTGTCACTCCGGCCGCTGCCGGAGTCACCTAGTGCAG”, 9390 fluorescence intensity (a.u.). Regarding “ATAATAGGGTTATTCATAATATGGCAGGGTTTTTGGTTAGCGGAGTCACCTAGTGCAG”, the binding signal is 10300 fluorescence intensity (a.u.). As to “CGTTTTTTAATAGATGACGCCATTGACTTTTTCTCACATACGGAGTCACCTAGTGCAG”, the binding signal is 11000 fluorescence intensity (a.u.). With “GATTTGGTCTGGTTTGGTTGGAGGTTAGCTCGCCTCTGATCGGAGTCACCTAGTGCAG”, the binding signal is 19400 fluorescence intensity (a.u.). For “ATACTTCATCCGTTTCTAAATATTTGATGCCGTTGACTTTCGGAGTCACCTAGTGCAG” the value was 17600 fluorescence intensity (a.u.); for “GTACGACAGTAGTTGTTTTTCTCGCTTTTGATTTTGAGTCCGGAGTCACCTAGTGCAG”, 8560 fluorescence intensity (a.u.).

For the sequence “ATTCTCAAATACCACTCGGGCCCACATGTCAGCCTTACTCCGGAGTCACCTAGTGCAG”, the binding signal was 8200 fluorescence intensity (a.u.). Turning to “GTGCTACTCCATATACGTATGGCTGGTTTGGTTGGTTGAGCGGAGTCACCTAGTGCAG”, the binding signal is 21400 fluorescence intensity (a.u.). Under “ATTTCTAGTCATGCCCGATAACCACTCCGGCACGACCACGCGGAGTCACCTAGTGCAG” stands 8150 fluorescence intensity (a.u.); under “TTGTTGGGTGGGGACGTGGGGTGGGGTTCATGGAGTGGTTCGGAGTCACCTAGTGCAG”, 24800 fluorescence intensity (a.u.); under “AGTAGAGTATTTTTTTTTCTTTTTTGATTGATGGTGATAACGGAGTCACCTAGTGCAG”, 8320 fluorescence intensity (a.u.). For “AGGGAGGAGTACATCTAGTAGTATAGGGGAGAGGGTGGGCCGGAGTCACCTAGTGCAG” the value was 11500 fluorescence intensity (a.u.); for “GAGGTTGTTTTGTCGTCTAGCAAGTGTGTGTCGGGTGGCGCGGAGTCACCTAGTGCAG”, 9220 fluorescence intensity (a.u.). Under “GATCCGCATCACTGATTCACTGCACTTCGCCCGCCGTCTGCGGAGTCACCTAGTGCAG” stands 9810 fluorescence intensity (a.u.); under “ATCATCGTTCACCCGCATTTCATCTACTTCAATCTACATTCGGAGTCACCTAGTGCAG”, 9810 fluorescence intensity (a.u.); under “CGCCACCATCGCTGCGCCGCCATCGCCACCACCGCAGCCGCGGAGTCACCTAGTGCAG”, 8840 fluorescence intensity (a.u.).

Take “TTCCCACCGCTGCCGCTCGTCCCGTCTCACCGATCCCTCCCGGAGTCACCTAGTGCAG”: the binding signal is 10300 fluorescence intensity (a.u.). Under “AGGGAGGCGTAGGTTGTGGTCGTTGTTGCGGTTTGGAGTTCGGAGTCACCTAGTGCAG” stands 8250 fluorescence intensity (a.u.); under “TTTATACATGGTTTGTGTTTTTCTCACTTTGGGTTGGGGACGGAGTCACCTAGTGCAG”, 18000 fluorescence intensity (a.u.).

As for “CCTCGGCCTATAGTGTTGGGTTTGGGTGTTGGTTTTTCCCCGGAGTCACCTAGTGCAG”, the binding signal is 15600 fluorescence intensity (a.u.). Under “TGGATGATTTTGCCATTTTTTTCATTGCTGGTGCGGTGGTCGGAGTCACCTAGTGCAG” stands 8460 fluorescence intensity (a.u.). For “AATGGCTAGCGTATAATCTGTCTTGGAATCACTTTGCTGCCGGAGTCACCTAGTGCAG” the value was 8120 fluorescence intensity (a.u.); for “TCCTATCCCTACGAGCACTTCCGAAATATTGGACTGACATCGGAGTCACCTAGTGCAG”, 8370 fluorescence intensity (a.u.). For “CATTCTTGTCTGTAGCTTATTTGTTCGTGTTCATTAGTTTCGGAGTCACCTAGTGCAG”, the binding signal was 13500 fluorescence intensity (a.u.). For “GATCAACGAACACTCGTGGGCCGTAGGCGGAGGCGCAAGTCGGAGTCACCTAGTGCAG” the value was 62600 fluorescence intensity (a.u.). Regarding “GGTAGGGCTGCCGCCGGTGGGTAGGGGTGGTGGATTTTTTCGGAGTCACCTAGTGCAG”, the binding signal is 14400 fluorescence intensity (a.u.). “AGAATTCCGATCGCCACCCCGCGGTTCTGCTCTCGCCGGCCGGAGTCACCTAGTGCAG”: the binding signal was 9150 fluorescence intensity (a.u.).

Turning to “ATTTAATTTCACCTACTACTACTACTATTCTTCTTATTAACGGAGTCACCTAGTGCAG”, the binding signal was 9430 fluorescence intensity (a.u.). For “ATCCCAAACACTCTCGCCTCGTCTCCTCTCACACCACACGCGGAGTCACCTAGTGCAG” the value was 10500 fluorescence intensity (a.u.); for “AAAAACTGGGCCAGCTTTTTGTTTTTTTTACCACCCACAGCGGAGTCACCTAGTGCAG”, 9010 fluorescence intensity (a.u.). For the sequence “CATCATACAGTAACAGCACAAGCACACACTACACGCACTCCGGAGTCACCTAGTGCAG”, the binding signal is 8640 fluorescence intensity (a.u.).

In the case of “GGCTTTAATTGATCACTATGAATACTTGGCTTGTTGTCATCGGAGTCACCTAGTGCAG”, the binding signal was 9040 fluorescence intensity (a.u.). For “GAGTAGTTCGCTTTGGCAGTATGGCATTTGTACACGCTCACGGAGTCACCTAGTGCAG” the value was 8660 fluorescence intensity (a.u.); for “TCCACTTCCAACATCTACTATCTTTTCTCACGCTTTTTCCCGGAGTCACCTAGTGCAG”, 8630 fluorescence intensity (a.u.); for “CGCGGTGTGCCGGGGAGGGAGGTGGTGGTTGAGGTTGAGGCGGAGTCACCTAGTGCAG”, 11700 fluorescence intensity (a.u.).
